From PubChem
Pin1 inh: inhibitors of human Pin1. Q13526. Pin1 FP peptide displacement, HiFluor488, 10 min. Potency, µM (highest dose often 115 µM), most hits filed as inhibitors. 390,000 tested, 0.009% active; active = well fitted inhibition curve with a large enough effect in the polarisation, with a control signal flat, not every such curve was filed as active; inconclusive = small, poorly fitted or top-dose-only effect, or effect the other way, or a change in a side signal; inactive = no such curve, though single readings can be large or run the other way; the % refers to the polarisation
Target sequence (Q13526 whole entry, looked up): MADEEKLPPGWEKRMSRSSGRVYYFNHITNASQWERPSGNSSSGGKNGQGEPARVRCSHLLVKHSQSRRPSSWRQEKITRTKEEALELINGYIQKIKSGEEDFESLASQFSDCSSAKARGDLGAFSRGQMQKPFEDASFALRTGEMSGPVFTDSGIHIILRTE
PI4K2A inh: PI4K2A (human) kinase inhibition; Q9BTU6; purified PI4K2A, ADP-Glo luminescence, 1 h; active compounds read low; activity change, negative = inhibition, % at 76.9 µM; 420,000 tested, 0.13% active; AID 1346378; in the data active = activity change below about -50%; inconclusive = mostly about -30% to -49%
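ADP-Glo luminescence measured ADP generated by PI4K2A enzyme (4 ug/mL before mixing) with 1.2 mM PI substrate (pre-mix) and 300 microM ATP (pre-mix). Tris pH7.5 buffer with MgCl2, Triton X-100; 1 h reaction at ambient temperature.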
PI5P4Ka inh: blocks human PI5P4K alpha kinase activity; PI5P4Kalpha enzyme, ADP-Glo luminescence, 60 min; active compounds read low; max response, %; 330,000 tested, 1.2% active; active = max response of -50% or lower; inconclusive = between -30% and -50%; inactive = -30% or higher; also: value at the top dose of about 77 µM
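PI5P4Kalpha ADP-Glo assay; 5 microM ATP final; 60 min RT reaction; HEPES pH 7.4/EGTA/CHAPS, 5% DMSO; controls lacking substrate or enzyme; luminescent end-point.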
PGK inhibitor: blocks T. brucei phosphoglycerate kinase | 380,000 tested, 0.043% active | Potency, µM (titrated, usually from 57.5 µM), actives largely listed as inhibitors | AID 602233 | PGK/GAPDH coupled, Kinase-Glo luminescence, 60 min; active = well fitted inhibition curve with a large enough effect; inconclusive = small, poorly fitted or top-dose-only effect; inactive = no such curve, though single readings can be large or run the other way; also: nearly all actives have a fitted effect of over 60% in size
Target sequence (P07378 whole entry, looked up): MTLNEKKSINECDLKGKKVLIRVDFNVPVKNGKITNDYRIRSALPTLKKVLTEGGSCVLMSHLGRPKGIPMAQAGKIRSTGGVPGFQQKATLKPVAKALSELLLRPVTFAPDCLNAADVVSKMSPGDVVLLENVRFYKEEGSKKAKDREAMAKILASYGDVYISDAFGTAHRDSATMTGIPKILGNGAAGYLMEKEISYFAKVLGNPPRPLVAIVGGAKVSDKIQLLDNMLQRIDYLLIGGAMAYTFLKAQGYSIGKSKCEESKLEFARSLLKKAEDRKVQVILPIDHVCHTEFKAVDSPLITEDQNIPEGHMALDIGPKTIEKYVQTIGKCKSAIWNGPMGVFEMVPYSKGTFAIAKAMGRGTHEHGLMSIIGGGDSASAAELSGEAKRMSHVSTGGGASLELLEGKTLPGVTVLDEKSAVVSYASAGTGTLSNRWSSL
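Luminescent ATP detection (Kinase-Glo Plus) follows a 60-minute room-temperature incubation, with wells lacking PGK as controls. Buffer: 100 mM TEA (pH 7.6), 5 mM MgCl2, 0.01% Tween-20. Coupling enzyme GAPDH (100 nM final) supplies unstable 1,3-BPG in-well.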
Hits are given with their value; 0 = inactive; ? = inconclusive; - = not tested or not shown; ! = not active in a repeat. The full list was thinned out, with hits kept by preference.

SMILES | Pin1 inh | PI4K2A inh | PI5P4Ka inh | PGK inhibitor
Cn1c(=O)n(-c2cccc(Cl)c2)c(=O)c2sc3ccccc3c21 | 0 | 0 | - | 0
Cc1ccc(O/C=C2/Nn3c(nnc3-c3cc(-c4ccccc4)n[nH]3)S2)cc1 | 0 | - | - | -
O=c1c2cc(F)ccc2sn1-c1ccccc1 | 0 | 0 | -85.3 | 0
N#CC(C#N)=NNc1ccc2cn[nH]c2c1 | - | 0 | -64 | -
CC1=NN(c2ccc(Cl)c(C(=O)O)c2)C(=O)C1 | ? | 0 | 0 | 0
CCOc1cccc(CNc2ccc(O)cc2)c1OCc1ccccc1Cl | ? | -53.0! | 0 | 0
O=C(Nc1cccc(S(=O)(=O)Nc2ccccc2F)c1)c1ccc2ccccc2n1 | 0 | 0 | ? | 0
O=C(O)/C=C/c1cn(-c2ccccc2)nc1-c1ccc(-c2ccc([N+](=O)[O-])cc2)o1 | ? | 0 | -60 | ?
O=c1[nH]c(=S)[nH]cc1S(=O)(=O)c1cccc(Cl)c1 | 0 | 0 | -57 | 0
CCOc1cccc(CNCCO)c1OCc1ccc(Cl)cc1Cl | 0 | 0 | 0 | 0
O=C(N/N=C/c1cc([N+](=O)[O-])ccc1O)c1ccc(COc2ccc3c(c2)CCC3)o1 | 0 | 0 | -56 | 0
CN1CCc2nc3ccccc3c(C(=O)OCC(=O)N(CCC#N)c3ccccc3)c2C1 | 0 | 0 | 0 | 0
CCN(CC)S(=O)(=O)c1cc(C(=O)O)c(Cl)cc1Cl | 0 | 0 | 0 | 0
CCOc1cccc(/C=N/NC(=S)Nc2ccccc2[N+](=O)[O-])c1O | 0 | 0 | 0 | 0
Cc1cc(/C=N/NC(=O)C(O)(c2ccccc2)c2ccccc2)c(C)n1-c1ccc(C(=O)O)cc1 | 0 | 0 | 0 | 0
CN1C(=CC=C2C=C(I)C(=O)C(I)=C2)C(C)(C)c2ccccc21 | 0 | 0 | 0 | ?
N#Cc1c(NC(=O)c2ccccc2)sc2c1CCCCC2 | 0 | 0 | 0 | 0
COc1cccc2nc3cc(C)c(C)cc3nc12 | 0 | -74.7 | ? | 0
N#CCC(=O)Nc1ccc(C(=O)OCC(=O)Nc2ccc3ccccc3c2)cc1 | ? | 0 | -51.3 | 0
CCOc1cc(/C=C(/C#N)C(=O)Nc2ccc(O)cc2)cc(Br)c1O | ? | 0 | -70.7 | 0
O=C(COc1cccnc1[N+](=O)[O-])Nc1cc(Cl)ccc1Cl | 0 | 0 | 0 | 0
C[n+]1cccc2c(Br)ccc([O-])c21 | ? | -61.1 | 0 | 0
CC(=O)N1CCN(c2cccc(Nc3nn4c(=O)c5ccccc5nc4s3)c2)CC1 | 0 | - | - | -
O=C1NC2(CCCCC2)C(=O)N1CC(=O)N(Cc1ccccc1)c1ccccc1 | 0 | 0 | 0 | 0
COc1cc(/C=C2/SC(=Nc3ccc(O)cc3)NC2=O)cc(OC)c1O | 0 | 0 | -51.3 | 0
SMILES | Pin1 inh | PI4K2A inh | PI5P4Ka inh | PGK inhibitor
OC[C@H]1O[C@H](O[C@]2(CCl)O[C@H](CCl)[C@@H](O)[C@@H]2O)[C@H](O)[C@@H](O)[C@H]1Cl | - | 0 | - | -
COc1ccc([C@H]2Oc3cc(O)cc(O)c3C(=O)C2[C@@H]2C(=O)c3c(O)cc(O)cc3O[C@@H]2c2ccc(OC)cc2)cc1 (some centres undefined) | 0 | 0 | -58 | 0
COc1ccc2ccc3c(c2c1)N=C[C@]1(O3)N(C)c2ccccc2C1(C)C | 0 | -68 | ? | 0
O=C(O)c1cccc(-n2sc3ccccc3c2=O)c1 | 0 | 0 | -103 | 0
COc1ccc(C(=O)N(Cc2ccccc2)Cc2cccs2)c(O)c1 | 0 | - | - | -
N#Cc1c(N)nc2c3c(sc(=N)c2c1N)NC(=O)CC3c1c(F)cccc1Cl (centres undefined) | 0 | 0 | -67 | 0
Clc1ccc(/C=N/Nc2ncnc3nc[nH]c23)cc1 | 0 | 0 | 0 | 0
C=CCNC(=O)/C(C#N)=C\c1cc(Cl)c(O)c(OCC)c1 | 0 | 0 | -58.6 | 0
COc1ccc(-c2ccc3ncnc(NCc4ccc(C)o4)c3c2)cc1OC | 0 | - | - | -
Cc1c(P(=S)(c2ccccc2)c2ccccc2)c2ccccc2n1C(=O)NCc1ccc(F)cc1 | 0 | - | - | -
Cc1cc(C(=O)OCC(=O)NC(=O)C2CCCCC2)ccc1[N+](=O)[O-] | 0 | - | - | -
CCOc1cc(/C=C\c2nc(O)c([N+](=O)[O-])c(=O)[nH]2)ccc1OC(C)C | 0 | 0 | 0 | 0
Cc1ccc(-n2sc3ccccc3c2=O)cc1S(=O)(=O)N1CCCCC1 | 0 | ? | -111 | 0
Cc1noc(C)c1-c1ccc2ncnc(NCc3ccc(-c4ccccc4)cc3)c2c1 | 0 | - | - | -
CCOC(=O)C1=C(C)N(CCCC(=O)O)C(=O)NC1c1cccs1 (centres undefined) | 0 | 0 | -66.2 | 0
CC(=O)Nc1ccccc1NS(=O)(=O)c1ccccc1NO | 0 | - | - | -
c1ccc(Sc2ccncc2)cc1 | - | 0 | 0 | 0
O=C(c1ccccc1)c1cc2ccc(O)cc2oc1=O | 0 | -86.6 | - | ?
COc1ccc(N2CC(NC(=O)Cc3cccs3)CC2=O)cc1OC (centres undefined) | 0 | 0 | - | 0
O=c1[nH]c(/C=C\c2cccs2)nc(O)c1[N+](=O)[O-] | - | 0 | -66 | 0
Cc1nc2n(c(=O)c1CCN1CCC(C(=O)c3ccc(F)cc3)CC1)CCS2 | - | 0 | - | -
Cc1ccccc1NC(=O)Cn1c(=O)n(Cc2ccccc2)c(=O)c2sc3ccccc3c21 | 0 | 0 | - | 0
CN(C)S(=O)(=O)c1cccc(-n2sc3ccccc3c2=O)c1 | 0 | 0 | -91 | 0
N#C/C(=C(/O)COC(=O)CCc1ccc(S(=O)(=O)N2CCOCC2)cc1)c1nc2ccccc2[nH]1 | ? | 0 | -51.6 | 0
O=C(NNC(=O)c1ccccc1F)c1cccc(-n2cccc2)c1 | - | 0 | -68 | ?
SMILES | Pin1 inh | PI4K2A inh | PI5P4Ka inh | PGK inhibitor
O=C(/C=C/c1ccco1)N1CCCC(c2ccccc2)C1 (centres undefined) | 0 | 0 | -62 | -
Cc1csc(CNc2ncnc3ccc(-c4ccc5c(c4)OCO5)cc23)n1 | 0 | - | - | -
Cc1ccc(C(=O)C(=O)O)cc1C | - | 0 | - | -
Cc1ccc([N+](=O)[O-])cc1-c1ccc(/C=C(\C#N)c2[nH]nc(N)c2C#N)o1 | ? | 0 | -55 | 0
COC(=O)c1cc2oc3ccccc3c2n1CC(=O)Nc1ccc(Cl)cc1F | 0 | 0 | - | 0
O=C1NC(=O)/C(=C/c2ccco2)N1 | 0 | 0 | - | 0
O=[N+]([O-])c1ccccc1NC(=S)N/N=C/c1ccc(O)c(O)c1 | 0 | 0 | -63.1 | 0
Cc1cc2c(s1)c1cnn(Cc3ccc(C(F)(F)F)cc3F)c(=O)c1n2C | 0 | - | - | -
O=P(O)(O)OCC(O)CO (centres undefined) | - | 0 | - | -
COc1cc(/C=C2\SC(=O)N(CC(=O)Nc3cccc(C)c3)C2=O)cc([N+](=O)[O-])c1O | - | 0 | -92 | ?
O=C(N/N=C/c1ccccn1)c1ccco1 | 0 | 0 | - | 0
O=C1N/C(=N/S(=O)(=O)c2ccccc2)S/C1=C/c1cccnc1 | 0 | 0 | -57 | 0
CCOC(=O)C1=C(N)n2c(s/c(=C/c3ccco3)c2=O)=C(C(=O)OC)C1c1ccco1 (centres undefined) | 0 | 0 | 0 | 0
N#C/C(=C(/O)c1ccc(-c2cccc([N+](=O)[O-])c2)o1)c1nc2ccccc2s1 | 0 | 0 | -53.4 | 0
CCc1ccc(N=C2NC(=O)/C(=C/c3ccc(OCC(=O)O)cc3)S2)cc1 | 0 | 0 | ? | ?
